In PubChem BioAssay (NCATS):
Values joined by “and” are separate entries in the source; they are usually repeats but may differ in a detail not shown here. Equal values may be shown once. Results filed as inconclusive are left out. Some structures have more than one record in an assay (separate samples or runs), and their calls can disagree. Active and inactive are the calls of the source. Calls come from the whole dose curve; as a rule, active = well fitted curve in the direction sought with a large enough effect; inconclusive = small, poorly fitted or top-dose-only effect, or another doubt; inactive = no such curve, though single readings can be large; an effect the other way counts as inactive or inconclusive.

Legend:
[1] = Viability qHTS for spleen associated tyrosine kinase inhibitor (SYKi) naive MV4-11 cells (AID 1963823); conditions: MV4-11 AML viability, CellTiter-Glo luminescence, 72 h; series mostly up to 45 µM; note: nearly all actives have a fitted effect of over 40% in size
Procedure, shortened: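 Seeding of 500 SYKi-naive MV4-11 cells per well onto pre-dispensed compounds preceded a 72 hr incubation at 37 C. Luminescent CellTiter-Glo signal, read after 10 min at room temperature, reflected viable cells.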

[2] = Viability qHTS for spleen associated tyrosine kinase inhibitor (SYKi) drug resistant MV4-11 cells (AID 1963824); conditions: SYKi-resistant MV4-11 viability, CellTiter-Glo, 72 h; series mostly up to 45 µM; note: nearly all actives have a fitted effect of over 35% in size
Procedure, shortened: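 SYK-inhibitor-resistant MV4-11 AML cells were seeded at 500 per well onto compound and cultured 72 hours (37 °C, 5% CO2). CellTiter-Glo was then added, and after 10 min at room temperature, luminescence gave viability.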

[3] = Quantitative highthroughput screen to assess conditional lethalithy of NOMO1 cells grown in RPMI1640 with untreated serum (RPMI+s) (AID 1963876); conditions: NOMO1 AML cells in RPMI+serum, CellTiter-Glo viability, 48 h; series mostly up to 45.8 µM; note: nearly all actives have a fitted effect of over 35% in size;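 for Viability: 100% = DMSO wells and 0% = empty wells without cells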
Procedure, shortened: (§1)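 Each medium arm—HPLM with 10% dialyzed FBS, or RPMI1640 with 5 mM glucose and 10% untreated or dialyzed FBS—was screened against an 11-point, 3-fold compound titration for 48 h at 37 °C, with CellTiter-Glo luminescence as endpoint.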

[4] = Quantitative highthroughput screen to assess conditional lethalithy of NOMO1 cells grown in RPMI1640 with dialyzed fetal bovine serum (RPMI+ds) (AID 1963877); conditions: NOMO1 in RPMI+dialyzed FBS viability, ATP luminescence, 48 h; series mostly up to 45.8 µM; note: nearly all actives have a fitted effect of over 30% in size;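 for Viability: 100% = DMSO control wells and 0% = empty wells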
Procedure, shortened: as §1

[5] = Quantitative highthroughput screen to assess conditional lethalithy of NOMO1 cells grown in Human Plasma-Like Medium with dialyzed fetal bovine serum (HPLM+ds) (AID 1963878); conditions: NOMO1 AML cells in HPLM+ds, CellTiter-Glo viability, 48 h; series mostly up to 45.8 µM; note: nearly all actives have a fitted effect of over 35% in size;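 for Viability: 100% = DMSO wells and 0% = empty wells on each plate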
Procedure, shortened: as §1

[6] = Quantitative highthroughput screen to assess conditional lethalithy of P12 Ichikawa cells grown in Human Plasma-Like Medium with dialyzed fetal bovine serum (HPLM+ds) (AID 1963879); conditions: ATP luminescence, 48 h; Potency: viability; series mostly up to 45.8 µM; note: nearly all actives have a fitted effect of over 35% in size
Procedure, shortened: as §1

[7] = Quantitative highthroughput screen to assess conditional lethalithy of P12 Ichikawa cells grown in RPMI1640 with dialyzed fetal bovine serum (RPMI+ds) (AID 1963880); conditions: ATP luminescence, 48 h; Potency: P12-Ichikawa viability; series mostly up to 45.8 µM; note: nearly all actives have a fitted effect of over 35% in size;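 for Viability: 100% = DMSO wells and 0% = empty wells on each plate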
Procedure, shortened: as §1

[8] = Quantitative highthroughput screen to assess conditional lethalithy of SEM cells grown in Human Plasma-Like Medium with dialyzed fetal bovine serum (HPLM+ds) (AID 1963882); conditions: SEM B-ALL cells in HPLM+ds, CellTiter-Glo viability, 48 h; series mostly up to 45.8 µM; note: nearly all actives have a fitted effect of over 35% in size
Procedure, shortened: as §1

[9] = Quantitative highthroughput screen to assess conditional lethalithy of SEM cells grown in RPMI1640 with unreated serum (RPMI+s) (AID 1963883); conditions: SEM B-ALL cells, CellTiter-Glo viability, 48 h; series mostly up to 45.8 µM; note: nearly all actives have a fitted effect of over 35% in size;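 for Viability: 100% = DMSO wells and 0% = empty wells without cells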
Procedure, shortened: as §1

[10] = Quantitative highthroughput screen to assess conditional lethalithy of SEM cells grown in RPMI1640 with dialyzed fetal bovine serum (RPMI+ds) (AID 1963884); conditions: SEM B-ALL cells, RPMI+dialyzed FBS, CellTiter-Glo viability, 48 h; series mostly up to 45.8 µM; note: nearly all actives have a fitted effect of over 35% in size;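 for Viability: 100% = DMSO control wells and 0% = empty wells without cells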
Procedure, shortened: as §1

[11] = Cellular viability qHTS for adrenocortical cancer (ACC) cell line SW-13 (AID 1963989); conditions: SW-13 ACC cells viability, CellTiter-Glo, 48 h; activity (max response): stronger effect = lower value; note: nearly all actives have a fitted effect of over 65% in size;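 for activity (max response): cells grown in serum-free medium with ITS supplement; % is set by controls: 0 for no effect and ±100 for the full control effect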
Procedure, shortened: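 Compound titrations (up to 46 uM final, in DMSO) were applied to SW-13 cells for 48 h at 37C/5% CO2. Reading used CellTiter-Glo after 20 min at room temperature; fitted curves yielded IC50 and efficacy.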

[12] = Cellular viability qHTS for adrenocortical cancer (ACC) cell line NCI-H295R (AID 1963990); conditions: CellTiter-Glo ATP luminescence, 48 h; series mostly up to 46.1 µM; note: nearly all actives have a fitted effect of over 60% in size
Procedure, shortened: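 Readout: CellTiter-Glo luminescence, 20 min RT. Exposure: 48 h, 37C/5% CO2. Cells: NCI-H295R, ITS-DMEM serum-free. Range: up to 46 uM. Analysis: 4PL fit, IC50 plus efficacy.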

[13] = Quantitative highthroughput screen to assess conditional lethalithy of P12 Ichikawa cells grown in RPMI1640 with untreated serum (RPMI+s) (AID 1963881); conditions: ATP luminescence, 48 h; Potency: viability; series mostly up to 45.8 µM; note: nearly all actives have a fitted effect of over 35% in size;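 for Viability: 100% = DMSO wells and 0% = empty wells without cells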
Procedure, shortened: as §1
Potency is the fitted concentration of half-maximal effect.

Row | SMILES | Potency [1] | Potency [2] | Potency [3] | Potency [4] | Potency [5] | Potency [6] | Potency [7] | Potency [8] | Potency [9] | Potency [10] | activity (max response) [11] | Potency [12] | Potency [13] | Potency [11]
1 | CC(C)(C)C(=O)Oc1ccc(S(=O)(=O)Nc2ccccc2C(=O)NCC(=O)O)cc1 | inactive | inactive | inactive | inactive | inactive | inactive | inactive | inactive | inactive | inactive | 1.32% (inactive) and -4.44% (inactive) | inactive |  | 
2 | CCN(c1ccccc1)c1cc(NC)[n+](C)c(C)n1 | 18.6 µM (active) | 18.6 µM (active) | inactive | inactive | inactive | inactive | inactive | inactive | inactive | inactive | -0.574% (inactive) | inactive |  | 
3 | CCS(=O)(=O)c1cccc(-c2cc(C(=O)NC3CCN(C)CC3)c(C)c3[nH]c4ncc(C)cc4c23)c1 | 40.4 nM (active) and 59 nM (active) | 36 nM (active) and 66.1 nM (active) | 14800 nM (active) | 11800 nM (active) | 6620 nM (active) | 264 nM (active) |  | 469 nM (active) | 296 nM (active) |  |  | 17.8 µM (active) | 235 nM (active) | 1000 nM (active)
4 | Cc1[nH]nc2ccc(-c3cncc(OC[C@@H](N)Cc4ccccc4)c3)cc12 | 82 nM (active) and 132 nM (active) | 0.116 µM (active) | 2960 nM (active) | 2350 nM (active) | 1660 nM (active) | 4180 nM (active) |  | 1180 nM (active) | 2090 nM (active) | 2350 nM (active) |  |  | 2960 nM (active) | 562 nM (active)
5 | CC1CNc2c(cccc2S(=O)(=O)N[C@@H](CCCN=C(N)N)C(=O)N2CC[C@@H](C)C[C@@H]2C(=O)O)C1 (some centres undefined) | inactive | inactive | inactive | inactive | inactive | inactive | inactive | inactive | inactive | inactive | -14.2% (inactive) | inactive |  | 
6 | Fc1ccc(Cl)cc1-c1nc(Nc2ccncc2)c2nccnc2n1 | inactive and 18.6 µM (active) | inactive | inactive | inactive | inactive | inactive |  | inactive | inactive |  | -19.5% (inactive) | inactive | inactive | 
7 | CC(C)(N)c1ccc(-c2nc3ccccc3nc2-c2ccccc2)cc1 | 9.2 µM (active) | 14.8 µM (active) | 74.3 nM (active) | 83.3 nM (active) | 23.5 nM (active) | 23.5 nM (active) | 74.3 nM (active) |  | 14.8 nM (active) |  | -5.56% (inactive) |  |  | 
8 | O=c1[nH]nc(OCCCc2ccc(Cl)cc2)c(NCc2cccnc2)c1Br | 4.11 µM (active) | 4.11 µM (active) | 11800 nM (active) | 5900 nM (active) | 2960 nM (active) | 5900 nM (active) | 5260 nM (active) | 743 nM (active) | 6620 nM (active) | 14800 nM (active) |  |  |  | 7940 nM (active)
9 | CN(C)c1ccc(C(=C2C=CC(=[N+](C)C)C=C2)c2ccc(N(C)C)cc2)cc1 | 0.332 µM (active) | 0.372 µM (active) | 148 nM (active) | 132 nM (active) | 118 nM (active) | 264 nM (active) |  | 118 nM (active) | 105 nM (active) | 93.5 nM (active) |  | 920 nM (active) and 2.82 µM (active) | 118 nM (active) | 
10 | CCCCCCCCc1ccc(CCC(N)(CO)CO)cc1 | 5.17 µM (active) | 4.61 µM (active) | 18700 nM (active) | 23500 nM (active) | 14800 nM (active) | 23500 nM (active) | 18700 nM (active) | 23500 nM (active) |  |  |  | 7.08 µM (active) |  | 17800 nM (active)
11 | Nc1ccccc1NC(=O)c1ccc(CNC(=O)OCc2cccnc2)cc1 | 651 nM (active) and 742 nM (active) | 366 nM (active) and 468 nM (active) | 2640 nM (active) | 1660 nM (active) | 1320 nM (active) | 2350 nM (active) | 2350 nM (active) | 833 nM (active) | 743 nM (active) | 743 nM (active) |  | 2 µM (active) |  | 11200 nM (active)
12 | Cc1ccc(F)c(NC(=O)Nc2ccc(-c3cccc4[nH]nc(N)c34)cc2)c1 | 0.0166 µM (active) | 0.0231 µM (active) | inactive | inactive | inactive |  | inactive |  | 10500 nM (active) | 5900 nM (active) |  | 15.8 µM (active) | inactive | 22400 nM (active)
13 | CNC(=O)[C@H](Cc1ccccc1)NC(=O)[C@H](CC(C)C)[C@H](CSc1cccs1)C(=O)NO | 5.25 µM (active) | 2.95 µM (active) | inactive | inactive | inactive |  | 11800 nM (active) | 16600 nM (active) |  | 14800 nM (active) | -14.2% (inactive) | inactive | 9350 nM (active) | 
